Pf Dd2 inh: inhibitors of Plasmodium falciparum Dd2 growth; P. falciparum Dd2 growth, SYBR Green, 72 h; Potency, µM (doses to about 28.9 µM), for inactives: at the highest dose activity, negative = inhibition, actives largely listed as inhibitors; hit rate 4.3% among 120,000; active = well fitted inhibition curve with a large enough effect;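 note: plate controls were DMSO vehicle for no effect and reference drug for full effect; nearly all actives have a fitted effect of over 65% in size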
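Infected erythrocytes (Dd2, 0.3% parasitemia, 2.5% hematocrit final) are added to compound in RPMI-1640/Albumax II medium, grown 72 h at 37C in low oxygen, then lysed with saponin/Triton-X containing SYBR Green and read by fluorescence.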
An asterisk follows results filed as active; i = inactive; [ ] = another dose, or the depositor's remark. Many of the other results were omitted from the sample, so hits are more common in it than they were. Potency is the fitted concentration of half-maximal effect.

SMILES | Pf Dd2 inh
Cc1ccc(C)c(S(=O)(=O)c2nnn3c2nc(N2CCN(C)CC2)c2sccc23)c1 | 8.9µM*
Cc1ccccc1-n1cc(CN(C)Cc2nc(-c3ccc(C(F)(F)F)cc3)no2)cn1 | 0%
CCC1(O)CCC12CCNCC2 (centres undefined) | i
CCn1ccc2cc(S(=O)(=O)N3CCC(C(=O)NCCc4ccccc4)CC3)ccc21 | -9%
COc1ccccc1OCCNC(=O)CCC[C@H]1NC[C@@H]2C[C@H]1CN(Cc1ccccc1)C2 | -31%
COc1ccc(-c2noc(CN3CCN(c4ccccc4OC)CC3)n2)cc1OC | 11%
O=C(Nc1ccc(C(F)(F)F)cc1)C1CCCN(S(=O)(=O)c2cccc3cccnc23)C1 (centres undefined) | 11µM*
CCOC(=O)c1ccc2c(c1)N(Cc1cc(C)ccc1C)C(=O)c1ccccc1S2(=O)=O | i
CCc1ccc2c(c1)NC(c1cccs1)=NC(c1ccc(F)cc1)=N2 | -7%
COc1ccc2c(CNCc3ccccc3OC)c(C(=O)O)n(Cc3ccc(F)cc3Cl)c2c1 | 274%[0.0462 µM]
CCC(C)NC(=O)c1ccc2c(c1)N(Cc1ccccc1)C(=O)c1ccccc1S2(=O)=O (centres undefined) | 3.2µM*
Cc1nn(-c2ccc(F)cc2)c(C)c1[C@@H]1C=C[C@@H](NC(=O)c2ccco2)C1 | 6.3µM*
COc1cccc(CC(=O)N2CCC([C@@H]3CNC[C@H]3CO)CC2)c1 | 25%
CCn1c(=O)cc(OCC(=O)N2CCN(c3cccc(C)c3C)CC2)c2ccccc21 | 46%
O=[S+]1([O-])NCC2(CCN(CC3CCOCC3)CC2)Oc2ncccc21 | 3%
CCOCc1nc(C2CCCN(C(=O)NCCc3ccccc3)C2)no1 (centres undefined) | 21%
COc1ccc(CCC(=O)N2CC[C@H](CO)[C@H](NC(=O)C3CC3)C2)cc1 | -1%
O=C(NCC1CCOCC1)c1cnc2n[nH]c(-c3ccccc3)c2n1 | -17%[44.1 µM]
Cn1c(Cn2ccnc2)nnc1C1CCCN(C(=O)Nc2ccccc2F)C1 (centres undefined) | -9%
CCN(c1ccccc1)S(=O)(=O)c1cc(Br)cc2c1N(C(=O)C1CC1)CC2 | 1.1µM*
COc1ccc(Cn2c(=O)c3ccccc3n3c(-c4cccc(OC)c4OC)nnc23)cc1 | i
COCCN1CCCCC(CC(=O)Nc2ccc(C)cc2)C1=O (centres undefined) | -12%
Cc1noc([C@@H]2CN(Cc3cccc(F)c3F)C[C@H]2CO)n1 | 16%
COc1ccc(S(=O)(=O)Nc2ccc(C)n(CC(=O)NCc3ccco3)c2=O)cc1 | i
O=C(c1ccccc1)N1CCCC2(C1)C(=NC1CCCCC1)NC(=O)N2c1cc(F)cc(F)c1 (centres undefined) | 3%
SMILES | Pf Dd2 inh
COc1ccccc1C(=O)N1CCC2(CC(C(C)C)=NO2)C1 (centres undefined) | 14%
COc1ccc(C(=O)N[C@@H]2C=C[C@@H](c3c(C)nn(-c4ccc(C(F)(F)F)cc4)c3C)C2)cc1 | -7%
Cn1cc(CN2CCCC2c2ccccn2)c(-c2ccc(Oc3ccccc3)cc2)n1 (centres undefined) | 7.1µM*
COc1ccc(-c2nc(CN3CCN(CCO)CC3)c(C)o2)c2ccccc12 | 11µM*
CCCC1=Nc2cc(C(=O)N3CCC(C)CC3)ccc2Sc2ccc(C)cc21 | -23%
CCn1ccnc1CN1CC[C@H](N2CCN(C)CC2)[C@H](CCC(=O)O)C1 | 10%
COc1ccc(-c2cc(N3CCC(NC(=O)c4cc(C)cc(C)c4)C3)n[nH]2)cc1 (centres undefined) | i
CC1=C[C@@H](CNC(=O)Cn2cnnn2)[C@H](C(C)C)C[C@H]1Cc1nc2ccccc2n1C | 10µM*
Cc1cnc(C2CCOCC2)n1C1CCCN(C(=O)c2cn(C)cn2)C1 (centres undefined) | 11%
COCCN1C(=O)c2ccccc2C(C(=O)Nc2cccc(NC(C)=O)c2)C12CCCCC2 (centres undefined) | i
COc1ccc(NC(=O)c2ccc3c(c2)OCCN(Cc2ncccn2)C3)c(F)c1 | -11%[44.1 µM]
COc1ccc(OC2CN([S+](=O)([O-])c3ccccc3)C2)cc1 | i
COc1ccc(C(=O)N2CCC(N3CC4CC(C3)[C@H]3CCCC(=O)N3C4)CC2)cc1F (some centres undefined) | -9%
CCN(CC)CCn1c(=N)n(CCOc2ccccc2Cl)c2ccccc21 | 4.5µM*
Cc1nnc([C@H]2CCN(Cc3ccccc3)C2)o1 | i
Cc1noc(C2CCCCCN2C(=O)c2ccnn2C)n1 (centres undefined) | i
COCC(=O)NC1CCC12CCN(C(=O)c1ccc(C#N)cc1)CC2 (centres undefined) | 1%
CO[C@H]1[C@H](NC(=O)c2ccc(C)nc2)c2ccccc2C12CCNCC2 | -1%
COc1ccccc1CNC(=O)c1ccc2c(c1)N(Cc1cccc(C)c1)C(=O)c1ccccc1S2(=O)=O | -9%
CC(=O)NCC(=O)N1Cc2ccccc2CC2(CCN(CC3CCOCC3)C2)C1 (centres undefined) | 4%
O=C(NC1CCN(Cc2ccccc2)CC1)C1CCCN(c2cnn(Cc3ccccc3)c(=O)c2)C1 (centres undefined) | -27%
CC1=C[C@@H](CNCCN(C)C)[C@H](C(C)C)C[C@H]1Cc1nnc(C)o1 | i
O=C(NCCC1CCN(C(=O)Nc2cc(F)ccc2F)CC1)C1CCCC1 | -15%
CCOC(=O)C1CCN(C(=O)Cc2ccc(N(Cc3ccccc3)C(=O)c3ccco3)cc2)CC1 | 1.4µM*
Cc1cc(=O)n(CC(=O)Nc2c(C)cccc2C)c(-c2ccc(F)cc2)n1 | i
SMILES | Pf Dd2 inh
CC1(c2noc(-c3ccccn3)n2)CCN(C(=O)CCc2nc3ccc(Cl)cc3[nH]2)CC1 | 5.6µM*
O=[N+]([O-])c1cccc(-c2noc([C@@H]3Cc4nc[nH]c4CN3Cc3cccs3)n2)c1 | -16%[44.1 µM]
CCCc1noc(-c2cccn3c(CNC(=O)Cc4ccccc4Cl)nnc23)n1 | i
CC(C)CCC(=O)NC1CCN(c2cn[nH]c(=O)c2)CC1 | 1%
Cn1nc(C2CCN(C(=O)c3ccncc3)CC2)c2c1CCOC2 | 19%[5.79 µM]
COc1ccc(CNC(=O)C2CCN(C(=O)c3ncn4c3COC(c3ccc(C)cc3)C4)CC2)cc1 (centres undefined) | i
Cc1ccc(C2C=C(c3ccc(F)cc3)Nc3nc(CCCO)nn32)cc1 (centres undefined) | 8.9µM*
COc1cccc(CSc2nc3cc(C(=O)NC4CCCC4)ccc3c(=O)n2Cc2ccccc2)c1 | 3%
C=CCCC(CN1CCSCC1)Oc1nc(OC)cc(OC)n1 (centres undefined) | -18%
CCC[C@@H]1CN(c2nc(C(=O)OCC)co2)C[C@H]1NS(C)(=O)=O | 16%
Cc1cn2nc(C(=O)N3CCC(NC(=O)c4ccc(F)c(F)c4)CC3)cc2c(=O)[nH]1 | -16%
Cc1ccc(/C=C/c2onc(C)c2S(=O)(=O)N2CCC(C(=O)Nc3ccc(OC(F)(F)F)cc3)CC2)cc1 | 62%
Cc1cccc(C)c1Nc1sc(C(=O)c2ccccc2)c(N)c1S(=O)(=O)c1ccccc1 | i
Cc1oc2ccn(Cc3ccccc3F)c(=O)c2c1C(=O)N1CCN(c2ccccc2)CC1 | -22%

Compound activity as filed in PubChem.
